{
  "source": "the supplement of paper PMC11150407",
  "note": "About 180 (8.6%) of roughly 2,100 compounds showed an effect of 50% or more. What follows is part of a selection rich in strong results, with near analogues and random picks from the rest.",
  "data": [
    {"tested_on": "MOLM1 and UCSD/AML1 (averaged)", "experiment": "cell viability relative to DMSO control (POC); higher = less growth inhibition", "conditions": "1 µM; 72 h", "method": "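Primary viability screen in the 3q26 EVI1-high AML cell lines MOLM1 and UCSD/AML1 (1.5e3 cells/well, 384-well), compounds at 1 uM for 72 h. ATP CellTiter-Glo read-out given as percent of viable cells over DMSO control (POC), averaged over duplicates. DMSO was the negative control and 5 uM etoposide the positive control. This mapping covers the MicroSource Spectrum and Selleck anticancer libraries (drug names).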", "units": {"cell viability": "%"}, "values": [
      {"smiles": "COC(=O)C[C@H]1C(C)(C)C(=O)[C@@H]2CC3=C4CC(=O)O[C@@H](c5ccoc5)[C@]4(C)CC[C@@H]3[C@@]1(C)C2=O", "cell viability": 99.2},
      {"smiles": "C=C1CCC2C(CC2(C)C)C(=O)CCC1O", "note": "(centres undefined)", "cell viability": 104},
      {"smiles": "CC1(C)C2CC(=O)O[C@@]3(C)C4=CC(=O)O[C@@H](c5ccoc5)[C@]4(C)CCC3[C@@]2(C)C=C[C@H]1O", "note": "(some centres undefined)", "cell viability": 95.9},
      {"smiles": "Cn1cncc1[C@@](N)(c1ccc(Cl)cc1)c1ccc2c(c1)c(-c1cccc(Cl)c1)cc(=O)n2C", "note": "[Tipifarnib (Zarnestra)]", "cell viability": 36.5},
      {"smiles": "CO[C@@]12[C@H](COC(N)=O)C3=C(C(=O)C(C)=C(N)C3=O)N1C[C@@H]1N[C@@H]12", "cell viability": 13},
      {"smiles": "C=CCc1ccc(OC(=O)c2ccccc2)c(OC)c1", "cell viability": 95.6},
      {"smiles": "O=c1c2cc(O)c(O)cc2oc2cc(O)c([C@@H]3O[C@H](CO)[C@@H](O)[C@H](O)[C@H]3O)c(O)c12", "cell viability": 96.4},
      {"smiles": "CC1(C)C(=O)[C@H]2C[C@]3(O)C4=CC(=O)O[C@@H](c5ccoc5)[C@@]4(C)CCC3[C@](C)(C2=O)[C@H]1CC(=O)O", "note": "(some centres undefined)", "cell viability": 95.4},
      {"smiles": "CCOC(=O)c1c(C)cc(OC)cc1O", "cell viability": 95.3},
      {"smiles": "COc1ccc(S(=O)(=O)Nc2cccnc2Nc2ccc(O)cc2)cc1", "cell viability": 49.4},
      {"smiles": "Nc1ccc(S(=O)(=O)Nc2ccccn2)cc1", "cell viability": 100},
      {"smiles": "COc1cnc(NS(=O)(=O)c2ccc(N)cc2)nc1", "cell viability": 100},
      {"smiles": "C=C1C2CC[C@@]3(C)[C@H](c4ccoc4)OC(=O)C[C@]13O[C@H]1CC(O)C(C)(C)C(CC(=O)OC)[C@@]21C", "note": "(stereo partly drawn) [3alpha-HYDROXY-3-DEOXYANGOLENSIC ACID METHYL ESTER]", "cell viability": 97.3},
      {"smiles": "O=C(O[C@@H]1Cc2c(O)cc(O)cc2O[C@@H]1c1cc(O)c(=O)c2c(O)c(O)cc([C@H]3Oc4cc(O)cc(O)c4C[C@H]3O)c2c1)c1cc(O)c(O)c(O)c1", "cell viability": 101},
      {"smiles": "C=C[C@@](C)(O)CCC1C(=C)CCC2[C@@](C)(CO)CCC[C@]12C", "note": "(some centres undefined)", "cell viability": 112},
      {"smiles": "COc1cc(O)c(C(C)=O)c(O)c1", "cell viability": 110},
      {"smiles": "CS(=O)(=O)N1CCc2c(-c3cnc(N)nc3)nc(N3CCOCC3)nc21", "cell viability": 47.5},
      {"smiles": "CC(C)[C@H](C(=O)Nc1ccc(C(=O)NO)cc1)c1ccccc1", "cell viability": 0.459},
      {"smiles": "CC(=O)Nc1ccccc1", "cell viability": 101},
      {"smiles": "O=C(Nc1ccc(C(=O)O)c(O)c1)c1ccccc1", "cell viability": 96.4},
      {"smiles": "O=c1c(O)c(-c2ccc(O)c(O)c2)oc2cc(O)ccc12", "cell viability": 94},
      {"smiles": "C[C@]12CCC3c4ccc(OS(=O)(=O)O)cc4CCC3C1CC[C@H]2O", "note": "(some centres undefined)", "cell viability": 98.1},
      {"smiles": "O=C(O)c1cc(=O)c(O)c2c(O)c(O)c(O)cc2c1", "cell viability": 115},
      {"smiles": "CNc1ccccc1C(=O)N1CCc2c([nH]c3ccccc23)C1=O", "cell viability": 88.5},
      {"smiles": "Cc1occc(=O)c1O", "cell viability": 103},
      {"smiles": "Cc1nc(Nc2ncc(C(=O)Nc3c(C)cccc3Cl)s2)cc(N2CCN(CCO)CC2)n1", "cell viability": 29.5},
      {"smiles": "CCCC(=O)[O-].[Na+]", "note": "[Sodium butyrate]", "cell viability": 91.3},
      {"smiles": "OCCn1cc(-c2cnc3nnn(Cc4ccc5ncccc5c4)c3n2)cn1", "cell viability": 26.7},
      {"smiles": "Cn1cc(-c2ccc3nnc(C(F)(F)c4ccc5ncccc5c4)n3n2)cn1", "cell viability": 101},
      {"smiles": "Cn1cc(-c2ccc3nnc(Sc4ccc5ncccc5c4)n3n2)cn1", "cell viability": 82.3},
      {"smiles": "C[C@]12CC[C@H](O)CC1=CC[C@@H]1[C@@H]2CC[C@]2(C)C(c3cccnc3)=CC[C@@H]12", "note": "[Abiraterone (CB-7598)]", "cell viability": 102},
      {"smiles": "COc1cc2c(cc1OC)[C@@H]1Cc3ccc(OC)c(OC)c3CN1CC2", "cell viability": 108},
      {"smiles": "CN(C)CCOc1ccc(-c2nc(-c3ccncc3)c(-c3ccc4c(c3)CC/C4=N\\O)[nH]2)cc1", "cell viability": 76.1},
      {"smiles": "COc1cc(/C=C/C(=O)O)ccc1O", "cell viability": 104},
      {"smiles": "O=C1C=C2CC3(O)COc4cc(O)ccc4C3=C2C=C1O", "note": "(centres undefined)", "cell viability": 99.3},
      {"smiles": "Cc1cnc(NC(=O)Nc2cc(Br)c(C)cc2OC[C@@H]2CNCCO2)cn1", "cell viability": 46.1},
      {"smiles": "COc1c2ccoc2nc2c(OC)c(OCC(O)C(C)(C)O)ccc12", "note": "(centres undefined)", "cell viability": 90.2},
      {"smiles": "CC(C)=CC1C(CO)C1(C)C", "note": "(centres undefined)", "cell viability": 104},
      {"smiles": "Nc1ncn([C@@H]2O[C@H](CO)[C@@H](O)[C@H]2O)c(=O)n1", "cell viability": 77.4},
      {"smiles": "Nc1nc(Cl)nc2c1ncn2[C@@H]1O[C@H](CO)[C@@H](O)[C@@H]1F", "note": "[Clofarabine]", "cell viability": 6.72},
      {"smiles": "COc1nc(N)nc2c1ncn2[C@@H]1O[C@H](CO)[C@@H](O)[C@@H]1O", "note": "[Nelarabine (Arranon)]", "cell viability": 109},
      {"smiles": "Nc1nc(F)nc2c1ncn2[C@@H]1O[C@H](COP(=O)(O)O)[C@@H](O)[C@@H]1O", "cell viability": 74.4},
      {"smiles": "O=c1[nH]c(=O)n([C@H]2C[C@H](O)[C@@H](CO)O2)cc1F", "cell viability": 83.1},
      {"smiles": "O=c1[nH]c(=O)n([C@H]2C[C@H](O)[C@@H](CO)O2)cc1F", "note": "[Floxuridine]", "cell viability": 64.4},
      {"smiles": "Nc1ncn([C@@H]2O[C@H](CO)[C@@H](O)[C@H]2O)c(=O)n1", "note": "[Azacitidine (Vidaza)]", "cell viability": 84.2},
      {"smiles": "Nc1ncn([C@H]2C[C@H](O)[C@@H](CO)O2)c(=O)n1", "note": "[Decitabine]", "cell viability": 41.3},
      {"smiles": "Nc1nc(F)nc2c1ncn2[C@@H]1O[C@H](CO)[C@@H](O)[C@@H]1O", "note": "[Fludarabine (Fludara)]", "cell viability": 53},
      {"smiles": "Nc1nc(F)nc2c1ncn2[C@@H]1O[C@H](COP(=O)(O)O)[C@@H](O)[C@@H]1O", "note": "[Fludarabine Phosphate (Fludara)]", "cell viability": 44.2},
      {"smiles": "Nc1nc(Cl)nc2c1ncn2[C@H]1C[C@H](O)[C@@H](CO)O1", "note": "[Cladribine]", "cell viability": 5.67},
      {"smiles": "CCc1cn([C@H]2C[C@H](O)[C@@H](CO)O2)c(=O)[nH]c1=O", "cell viability": 91.5},
      {"smiles": "Nc1ncnc2c1ncn2[C@@H]1O[C@H](COP(=O)(O)O)[C@@H](O)[C@H]1O", "cell viability": 99.1},
      {"smiles": "NC(=O)c1ccc[n+]([C@@H]2O[C@H](COP(=O)([O-])OP(=O)(O)OC[C@H]3O[C@@H](n4cnc5c(N)ncnc54)[C@H](O)[C@@H]3O)[C@@H](O)[C@H]2O)c1", "cell viability": 81.6},
      {"smiles": "Nc1ncnc2c1ncn2[C@H]1C[C@H](O)[C@@H](CO)O1", "cell viability": 90.9},
      {"smiles": "OC[C@@H](O)[C@@H](O[C@@H]1O[C@H](CO)[C@@H](O)[C@H](O)[C@H]1O)[C@H](O)[C@@H](O)CO", "cell viability": 92.2},
      {"smiles": "COc1ccc([C@H]2Oc3cc(OC)cc(OC)c3C[C@H]2O)cc1", "cell viability": 98.4},
      {"smiles": "COC(=O)C[C@H]1C2(C)CC34OC5(C)O[C@@]6([C@H](OC)C(OC(=O)C(C)C)[C@]7(C)C(/C(=C(/OC)C(C)C)C(=O)O[C@H]7c7ccoc7)[C@@]6(O5)[C@H](OC)[C@@]3(OC)C2OC(C)=O)[C@]14C", "note": "(some centres undefined)", "cell viability": 105},
      {"smiles": "Cc1c(C(=O)O)c(O)cc2c1C(=O)c1c(O)c([C@@H]3O[C@H](CO)[C@@H](O)[C@H](O)[C@H]3O)c(O)c(O)c1C2=O", "cell viability": 92.5},
      {"smiles": "O=C(O)c1cccc(O)c1O", "cell viability": 107},
      {"smiles": "C[C@H]1[C@H](C)CC[C@]2(CO)CC[C@]3(C)C(=CC[C@@H]4[C@@]5(C)CC[C@H](O)C(C)(C)[C@@H]5CC[C@]43C)[C@H]12", "cell viability": 110},
      {"smiles": "CC(=O)O[C@@H]1CC2C(C)(C)C(=O)CC[C@]2(C)C2CC[C@]3(C)C(=CC(=O)O[C@H]3c3ccoc3)[C@@]21C", "note": "(some centres undefined)", "cell viability": 110},
      {"smiles": "COc1c(OC)c2occc2c2oc(=O)ccc12", "cell viability": 117},
      {"smiles": "CC(=O)O[C@H]1CC[C@]2(C)[C@H]3CC=C4[C@@H]5CC(C)(C)CC[C@]5(C)CC[C@@]4(C)[C@]3(C)CC[C@H]2C1(C)C", "note": "[beta-AMYRIN ACETATE]", "cell viability": 107},
      {"smiles": "CC(=O)CC(=O)CCC(=O)O", "cell viability": 96.2},
      {"smiles": "CCOC(=O)c1c(C)cc(O)cc1O", "cell viability": 104},
      {"smiles": "CC1=CCCC(C)=CCC(C)(C)C=CC1", "note": "[HUMULENE (alpha)]", "cell viability": 113},
      {"smiles": "CN(C)Cc1ccc(-c2nc3cccc4c3n2CCNC4=O)cc1", "cell viability": 100},
      {"smiles": "Nc1ccc(-c2ccc3ncc4ccc(=O)n(-c5cccc(C(F)(F)F)c5)c4c3c2)cn1", "note": "[Torin 2]", "cell viability": 10},
      {"smiles": "CCC(=O)N1CCN(c2ccc(-n3c(=O)ccc4cnc5ccc(-c6cnc7ccccc7c6)cc5c43)cc2C(F)(F)F)CC1", "note": "[Torin 1]", "cell viability": 20.8},
      {"smiles": "COc1ccc2c3n(c(=NC(=O)c4cccnc4)nc2c1OC)CCN3", "cell viability": 64.3},
      {"smiles": "COc1cc(C)c(C(=O)O)c(O)c1", "cell viability": 100},
      {"smiles": "S=C(NCc1ccc2c(c1)OCO2)N1CCN(c2ncnc3c2oc2ccccc23)CC1", "note": "[Amuvatinib (MP-470)]", "cell viability": 77.9},
      {"smiles": "COC(=O)[C@@H]1OC(=O)[C@H]2O[C@@]23[C@@]1(C)CCC1[C@@]2(C)CCC(=O)C(C)(C)C2C[C@@H](OC(C)=O)[C@]13C", "note": "(some centres undefined)", "cell viability": 99},
      {"smiles": "O=C(Nc1c[nH]nc1-c1nc2ccc(CN3CCOCC3)cc2[nH]1)NC1CC1", "cell viability": 17.5},
      {"smiles": "CC(=O)Oc1cc(OC(C)=O)c2c(c1)O[C@H](c1ccc(OC(C)=O)c(OC(C)=O)c1)[C@H](OC(C)=O)C2", "cell viability": 104}
    ]}
  ]
}
